Source: PubChem BioAssay AID1159580 (chemical genetic matrix, 2015)
The whole screen tested about 5,500 compounds, of which about 2,000 (36%) were called active. Not shown: some 18% with an inconclusive outcome. No stated cut-off is given here; in the data, active means normalized growth mostly below about 0.91 (no sharp cut-off); inconclusive means no clear call, values can overlap the other calls; inactive means mostly above about 0.92. The list shows a part of the results.

Assay: chemical genetic growth profiling, strain panel (AID 1159580);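 further: tested at 20 µM; growth read once vehicle control cultures reached saturation at 30 °C; 1 = growth at the plate median or of vehicle wells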
Settings: S. cerevisiae deletion strains, growth OD

Measured: normalized growth

CC1(C)Oc2ccc3ccc(=O)oc3c2CC1O (centres undefined)
inactive: locus YAL013W, strain DEP1, stronger effect = lower value 0.994 | locus YAL021C, strain ccr4, stronger effect = lower value 1 | locus YAL026C, strain drs2, stronger effect = lower value 0.967 | locus YAL030W, strain snc1, stronger effect = lower value 0.972 | locus YBL061C, strain skt5, stronger effect = lower value 0.971 | locus YBR009C, strain hhf1, stronger effect = lower value 0.94 | locus YBR021W, strain FUR4, stronger effect = lower value 1.02 | locus YBR023C, strain chs3, stronger effect = lower value 0.984 | locus YBR171W, strain sec66, stronger effect = lower value 0.976 | locus YBR229C, strain ROT2, stronger effect = lower value 0.998 | locus YBR231C, strain swc5, stronger effect = lower value 0.976 | locus YBR279W, strain paf1, stronger effect = lower value 0.987 | locus YCL011C, strain gbp2, stronger effect = lower value 0.963 | locus YCL016C, strain dcc1, stronger effect = lower value 0.988 | locus YCL029C, strain bik1, stronger effect = lower value 1.01 | locus YCL061C, strain MRC1, stronger effect = lower value 0.989 | locus YCL069W, strain vba3, stronger effect = lower value 0.968 | locus YCR088W, strain abp1, stronger effect = lower value 0.986 | locus YDL005C, strain med2, stronger effect = lower value 0.975 | locus YDL035C, strain GPR1, stronger effect = lower value 0.991 | locus YDL040C, strain nat1, stronger effect = lower value 0.979 | locus YDL074C, strain BRE1, stronger effect = lower value 1.01 | locus YDL101C, strain DUN1, stronger effect = lower value 0.995 | locus YDL134C, strain PPH21, stronger effect = lower value 0.974 | locus YDL185W, strain tfp1, stronger effect = lower value 1.02 | locus YDL192W, strain arf1, stronger effect = lower value 1.02 | locus YDR001C, strain nth1, stronger effect = lower value 0.97 | locus YDR069C, strain doa4, stronger effect = lower value 0.957 | locus YDR101C, strain arx1, stronger effect = lower value 1.02 | locus YDR137W, strain rgp1, stronger effect = lower value 0.99 | locus YDR150W, strain NUM1, stronger effect = lower value 1.01 | locus YDR159W, strain sac3, stronger effect = lower value 0.922 | locus YDR162C, strain NBP2, stronger effect = lower value 0.978 | locus YDR195W, strain ref2 0.971 | locus YDR297W, strain sur2, stronger effect = lower value 0.971 | locus YDR318W, strain mcm21, stronger effect = lower value 0.977 | locus YDR334W, strain swr1, stronger effect = lower value 0.982 | locus YDR335W, strain msn5, stronger effect = lower value 0.993 | locus YDR388W, stronger effect = lower value 1 | locus YDR392W, strain spt3, stronger effect = lower value 0.91 | locus YDR502C, strain sam2, stronger effect = lower value 0.994 | locus YEL003W, strain gim4, stronger effect = lower value 0.977 | locus YEL037C, strain rad23, stronger effect = lower value 0.982 | locus YEL061C, strain CIN8 (second series), stronger effect = lower value 0.977 | locus YEL061C, strain CIN8, stronger effect = lower value 0.992 | locus YER015W, strain faa2, stronger effect = lower value 0.968 | locus YER016W, strain bim1, stronger effect = lower value 0.996 | locus YER110C, stronger effect = lower value 1.01 | locus YER111C, strain swi4, stronger effect = lower value 0.982 | locus YER155C, strain BEM2 (second series), stronger effect = lower value 0.956 | locus YER155C, strain BEM2, stronger effect = lower value 1.01 | locus YER167W, strain BCK2, stronger effect = lower value 0.978 | locus YFR010W, strain ubp6, stronger effect = lower value 0.972 | locus YGL078C, strain dbp3, stronger effect = lower value 0.999 | locus YGL086W, strain mad1, stronger effect = lower value 1.04 | locus YGL167C, strain pmr1, stronger effect = lower value 0.961 | locus YGL173C, strain kem1, stronger effect = lower value 0.975 | locus YGL227W, strain vid30, stronger effect = lower value 0.97 | locus YGL240W, strain doc1, stronger effect = lower value 0.97 | locus YGL248W, strain PDE1, stronger effect = lower value 0.998 | locus YGL253W, strain hxk2, stronger effect = lower value 1 | locus YGR078C, strain PAC10, stronger effect = lower value 0.999 | locus YGR135W, strain pre9, stronger effect = lower value 0.978 | locus YGR252W, strain gcn5, stronger effect = lower value 0.928 | locus YHR013C, strain ard1, stronger effect = lower value 0.943 | locus YHR027C, strain rpn1, stronger effect = lower value 0.973 | locus YHR030C, strain SLT2, stronger effect = lower value 1 | locus YHR079C, strain IRE1 (second series), stronger effect = lower value 1 | locus YHR094C, strain hxt1, stronger effect = lower value 1.02 | locus YHR129C, strain ARP1, stronger effect = lower value 1 | locus YHR142W, strain chs7, stronger effect = lower value 0.996 | locus YHR200W, strain rpn10, stronger effect = lower value 1.01 | locus YIL066C, strain RNR3, stronger effect = lower value 1 | locus YIL073C, strain SPO22, stronger effect = lower value 1.02 | locus YIL125W, strain kgd1, stronger effect = lower value 1.02 | locus YIR030C, strain dcg1, stronger effect = lower value 1.01 | locus YJL092W, strain hpr5, stronger effect = lower value 0.989 | locus YJL095W, strain BCK1 (second series), stronger effect = lower value 0.996 | locus YJL095W, strain BCK1, stronger effect = lower value 0.986 | locus YJL115W, strain asf1, stronger effect = lower value 0.984 | locus YJL129C, strain trk1, stronger effect = lower value 0.977 | locus YJL134W, strain LCB3, stronger effect = lower value 1 | locus YJL154C, strain vps35, stronger effect = lower value 0.978 | locus YJL164C, strain tpk1, stronger effect = lower value 1.01 | locus YJL166W, strain qcr8, stronger effect = lower value 0.989 | locus YJL168C, strain set2, stronger effect = lower value 1.01 | locus YJL187C, strain SWE1 (second series), stronger effect = lower value 1.01 | locus YJL187C, strain SWE1, stronger effect = lower value 0.976 | locus YJR043C, strain POL32, stronger effect = lower value 0.995 | locus YKL009W, strain mrt4, stronger effect = lower value 1.01 | locus YKL068W, stronger effect = lower value 0.998 | locus YKL085W, strain MDH1 (second series), stronger effect = lower value 1.01 | locus YKL085W, strain MDH1, stronger effect = lower value 1.01 | locus YKL160W, strain elf1, stronger effect = lower value 1.02 | locus YKR001C, strain vps1, stronger effect = lower value 1.03 | locus YKR026C, strain gcn3, stronger effect = lower value 0.957 | locus YKR091W, strain srl3, stronger effect = lower value 0.965 | locus YLL001W, strain dnm1, stronger effect = lower value 0.987 | locus YLL026W, stronger effect = lower value 0.977 | locus YLL041C, strain sdh2, stronger effect = lower value 0.989 | locus YLR027C, strain aat2, stronger effect = lower value 0.982 | locus YLR039C, strain RIC1, stronger effect = lower value 0.998 | locus YLR058C, strain SHM2, stronger effect = lower value 0.992 | locus YLR102C, strain apc9, stronger effect = lower value 1.01 | locus YLR221C, strain rsa3, stronger effect = lower value 0.994 | locus YLR258W, strain gsy2, stronger effect = lower value 0.971 | locus YLR262C, strain YPT6 (second series), stronger effect = lower value 0.989 | locus YLR262C, strain YPT6, stronger effect = lower value 0.956 | locus YLR268W, strain sec22, stronger effect = lower value 1.05 | locus YLR320W, strain mms22, stronger effect = lower value 0.998 | locus YLR330W, strain CHS5, stronger effect = lower value 1 | locus YLR342W, strain FKS1 (second series), stronger effect = lower value 1.02 | locus YLR342W, strain FKS1, stronger effect = lower value 0.973 | locus YLR357W, strain rsc2, stronger effect = lower value 0.961 | locus YLR370C, strain arc18, stronger effect = lower value 0.976 | locus YLR371W, strain rom2, stronger effect = lower value 1.01 | locus YLR384C, strain iki3, stronger effect = lower value 0.976 | locus YLR418C, strain cdc73, stronger effect = lower value 0.978 | locus YML016C, strain PPZ1, stronger effect = lower value 1 | locus YML032C, strain rad52, stronger effect = lower value 0.976 | locus YML120C, strain ndi1, stronger effect = lower value 0.988 | locus YML124C, strain tub3, stronger effect = lower value 0.994 | locus YMR058W, strain fet3, stronger effect = lower value 0.979 | locus YMR078C, strain ctf18, stronger effect = lower value 1.02 | locus YMR125W, strain sto1, stronger effect = lower value 0.935 | locus YMR129W, stronger effect = lower value 0.966 | locus YMR205C, strain PFK2, stronger effect = lower value 0.941 | locus YMR223W, strain ubp8, stronger effect = lower value 0.996 | locus YMR231W, strain pep5, stronger effect = lower value 0.977 | locus YMR307W, strain GAS1, stronger effect = lower value 1.04 | locus YNL067W, strain RPL9B, stronger effect = lower value 1 | locus YNL071W, strain lat1, stronger effect = lower value 0.988 | locus YNL209W, strain ssb2, stronger effect = lower value 0.965 | locus YNL233W, strain BNI4, stronger effect = lower value 1 | locus YNL248C, strain rpa49, stronger effect = lower value 1.02 | locus YNL250W, strain rad50, stronger effect = lower value 1.01 | locus YNL271C, strain bni1, stronger effect = lower value 1.01 | locus YNL298W, strain CLA4, stronger effect = lower value 1 | locus YNL307C, strain MCK1, stronger effect = lower value 1.02 | locus YNL322C, strain KRE1 (second series), stronger effect = lower value 0.967 | locus YNR049C, strain mso1, stronger effect = lower value 0.97 | locus YNR052C, strain pop2, stronger effect = lower value 1.02 | locus YOL006C, strain TOP1, stronger effect = lower value 1.02 | locus YOL012C, strain htz1 0.905 | locus YOL147C, strain pex11, stronger effect = lower value 1 | locus YOR001W, strain rrp6, stronger effect = lower value 1.02 | locus YOR061W, strain CKA2, stronger effect = lower value 1 | locus YOR069W, strain VPS5, stronger effect = lower value 1 | locus YOR070C, strain gyp1, stronger effect = lower value 0.987 | locus YOR080W, strain dia2, stronger effect = lower value 0.975 | locus YOR083W, strain WHI5, stronger effect = lower value 1.03 | locus YOR106W, strain vam3, stronger effect = lower value 0.995 | locus YOR136W, strain idh2, stronger effect = lower value 1.01 | locus YOR144C, strain elg1, stronger effect = lower value 1 | locus YOR184W, strain ser1, stronger effect = lower value 0.988 | locus YOR265W, strain rbl2, stronger effect = lower value 0.987 | locus YOR270C, strain vph1, stronger effect = lower value 1.02 | locus YOR290C, strain snf2, stronger effect = lower value 0.924 | locus YOR316C, strain cot1, stronger effect = lower value 1 | locus YPL051W, strain arl3, stronger effect = lower value 1.02 | locus YPL078C, strain atp4, stronger effect = lower value 1 | locus YPL106C, strain sse1, stronger effect = lower value 0.95 | locus YPL240C, strain hsp82, stronger effect = lower value 0.974 | locus YPL241C, strain CIN2, stronger effect = lower value 0.996 | locus YPR119W, strain clb2, stronger effect = lower value 0.997 | locus YPR141C, strain kar3, stronger effect = lower value 1.01 | locus YPR163C, strain tif3, stronger effect = lower value 1.01 | locus YPR167C, strain met16, stronger effect = lower value 1 | strain wtn01, stronger effect = lower value 1.05
